Source: article PMC4336329 (PLoS ONE, 2015)
Out of some 310,000 compounds screened, about 14,000 (4.5%) showed an effect of 50% or more. The effect is printed as a negative number. The sample holds strong results, similar compounds and a random draw of the others, so the mix is not that of the screen.

The compounds below were run against human ether-à-go-go-related gene (hERG) potassium channel (human, UniProt Q12809) (assay: primary screen, population patch clamp on CHO cells stably expressing hERG; higher = less effect of the substance).
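Note: peak tail current of the secondary pulse compared with the same well before compound.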

Sequence of human ether-à-go-go-related gene (hERG) potassium channel (Q12809 whole entry, looked up): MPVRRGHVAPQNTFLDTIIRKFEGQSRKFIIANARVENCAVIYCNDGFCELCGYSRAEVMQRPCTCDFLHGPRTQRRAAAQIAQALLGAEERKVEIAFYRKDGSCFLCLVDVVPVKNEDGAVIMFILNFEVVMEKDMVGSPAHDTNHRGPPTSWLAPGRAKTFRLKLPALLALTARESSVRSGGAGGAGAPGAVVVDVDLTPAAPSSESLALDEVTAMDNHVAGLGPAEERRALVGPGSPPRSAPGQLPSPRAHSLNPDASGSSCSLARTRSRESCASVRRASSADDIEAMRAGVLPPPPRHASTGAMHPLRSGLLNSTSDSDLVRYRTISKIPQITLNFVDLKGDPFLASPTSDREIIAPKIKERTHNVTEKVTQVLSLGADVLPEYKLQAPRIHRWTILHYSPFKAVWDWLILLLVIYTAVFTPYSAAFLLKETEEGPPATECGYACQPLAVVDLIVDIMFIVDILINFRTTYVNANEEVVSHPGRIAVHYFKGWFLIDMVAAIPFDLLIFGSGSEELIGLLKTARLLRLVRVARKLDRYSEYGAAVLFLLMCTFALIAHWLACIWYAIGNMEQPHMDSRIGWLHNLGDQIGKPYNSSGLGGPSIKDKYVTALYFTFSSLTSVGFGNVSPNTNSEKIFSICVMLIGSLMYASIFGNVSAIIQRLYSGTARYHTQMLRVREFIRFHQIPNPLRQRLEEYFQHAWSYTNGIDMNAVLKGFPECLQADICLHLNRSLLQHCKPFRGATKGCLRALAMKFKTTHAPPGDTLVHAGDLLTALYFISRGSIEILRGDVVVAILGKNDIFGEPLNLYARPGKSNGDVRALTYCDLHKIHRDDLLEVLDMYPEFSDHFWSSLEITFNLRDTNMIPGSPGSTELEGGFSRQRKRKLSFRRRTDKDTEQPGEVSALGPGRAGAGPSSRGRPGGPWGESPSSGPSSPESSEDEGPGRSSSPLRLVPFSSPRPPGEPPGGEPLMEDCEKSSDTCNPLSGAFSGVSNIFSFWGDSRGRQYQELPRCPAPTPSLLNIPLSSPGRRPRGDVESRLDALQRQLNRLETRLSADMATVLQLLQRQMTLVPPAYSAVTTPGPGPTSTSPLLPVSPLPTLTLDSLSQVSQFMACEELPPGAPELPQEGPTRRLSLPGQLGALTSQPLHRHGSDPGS

Row | SMILES | hERG current change (%, negative = inhibition) at 10uM [%]
1 | Nc1cccnc1S(=O)(=O)c1cccc(C(F)(F)F)c1 | 5.59
2 | CCCCOc1ccc(C2C(C(=O)c3cccs3)=C(O)C(=O)N2CCN2CCOCC2)cc1 (stereo not shown) | 21.8
3 | COc1ccc(CC(=O)Nc2ccc(-c3csc(C)n3)cc2)cc1 | 7.89
4 | CCOc1ccc2nc(N(CCN(C)C)C(=O)c3ccc4c(c3)CCCC4)sc2c1.Cl | -1.63
5 | Cc1cccc(NC(=O)c2nc[nH]c2C(=O)NCC(=O)OCc2ccccc2)c1 | 9.54
6 | NS(=O)(=O)c1ccc(NC(=O)CSc2nnc(-c3ccc(O)cc3)o2)cc1 | 25.1
7 | COc1cccc(C(=O)C2CN(C)CC2c2ccc(Cl)cc2)c1 (stereo not shown) | -66.4
8 | O=C(c1cc([N+](=O)[O-])ccc1N1CCOCC1)N1CCN(S(=O)(=O)c2ccc(F)cc2)CC1 | -32.5
9 | Cc1cc(Br)ccc1NC(=S)N1CCOCC1 | 12.5
10 | COc1ccc(CN(CC2CCC(C(=O)O)CC2)C(=S)Nc2cc(C)cc(C)c2)cc1 (stereo not shown) | 19.6
11 | CCOc1ccc(S(=O)(=O)N2CCOCC2)cc1NC(=O)C1CCC1 | 16.3
12 | Cc1ccc(S(=O)(=O)N2CCOCC2)cc1C(=O)Nc1ccc2c(c1)CCC2 | -10.6
13 | O=C(CCC(=O)OCc1ccc(Br)cc1)Nc1ccccc1 | 8.45
14 | NC(CO)(CO)CO.O=C(c1ccccc1)c1ccc2n1CCC2C(=O)O (stereo not shown) | -3.5
15 | CCOC(=O)C1(Cc2ccccc2)CCN(Cc2ccon2)CC1 | 0.71
16 | CC(Oc1cc2oc(=O)c3c(c2cc1Cl)CCCC3)C(=O)NCc1ccncc1 (stereo not shown) | -41.8
17 | CCc1cccc(C)c1NC(=O)CSc1nc2ccc(N3C(=O)c4ccccc4C3=O)cc2s1 | 4.44
18 | COCCCn1c(SCC(=O)Nc2ccc(C(=O)OC)cc2)nc2ccccc2c1=O | -25.6
19 | O=C(CN(C(=O)CCC(=O)Nc1ccccn1)c1cccc(F)c1)NCc1ccc(F)cc1 | -4.26
20 | CCN1CCN(C(c2ccc(F)cc2)c2nnnn2Cc2cccs2)CC1 (stereo not shown) | -59.4
21 | COC(=O)C(C(=O)OC)=C(/C=C/C=C/N(C)C)N(C)C | 13.9
22 | CC(C)CNS(=O)(=O)c1cc(C(=O)OCC(=O)N(C)C2CCS(=O)(=O)C2)c(Cl)cc1Cl (stereo not shown) | -13

Row | SMILES | hERG current change (%, negative = inhibition) at 10uM [%]
23 | N#Cc1c(NCCO)nc(NCc2ccccc2)c2c1CCN(Cc1ccccc1)C2 | -27.1
24 | CCOC(=O)C1CCCCN1Cc1cccc(C(F)(F)F)c1 (stereo not shown) | 6.43
25 | O=C(NCCCN1CCOCC1)c1cc2c(s1)-c1ccccc1OC2 | -44.5
26 | CSc1ccc(CC(=O)N2CCC(n3nccc3NC(=O)C3CC3)CC2)cc1 | -8.47
27 | CCn1nc(C)c(CN2CCc3c([nH]c4ccccc34)C2C(C)(C)C)c1C (stereo not shown) | -3.17
28 | O=C(CN1CCN(c2ccccn2)CC1)Nc1ccc(Cl)c(C(F)(F)F)c1 | -7.97
29 | C[C@H]1CN(C2CCCCC2)C(=O)[C@@H]1CC(=O)NCc1ccccc1 | -6.72
30 | COc1ccccc1C1=NCc2nnc(C)n2-c2ccc(Cl)cc21 | 3.01
31 | CC(C)(C)N=Cc1cc(-c2ccccc2)sc1O | -17.2
32 | c1ccc2oc(-c3[nH]ncc3CN3CCC(N4CCSCC4)CC3)cc2c1 | -61.9
33 | CCn1cc(CN2CCC(C(=O)Nc3cccc(-c4cccc(OC)c4)c3)CC2)c(C)n1 | -46.3
34 | c1ccc(CNc2c3ccccc3nc3ccccc23)cc1 | -77.1
35 | Cc1ccc(-n2cc(CNC(C)Cc3cnccn3)c(-c3cccc(C)c3)n2)cc1 (stereo not shown) | -73.8
36 | CN(Cc1ccccc1)C(=O)c1cc(S(=O)(=O)N2CCOCC2)cn1C | -7.13
37 | O=C(COc1ccc2ccc(=O)oc2c1)NC1CCCC1 | 13.4
38 | Cn1nc(C(F)(F)F)c(/C=N/OC(=O)c2ccccc2Cl)c1SCc1ccccc1Cl | -5.41
39 | CC1(C)CC(N2CCN(C(c3ccccc3)c3ccccc3)CC2)=CC(=[N+]2CCCCC2)C1.[I-] | -72.1
40 | O=C(CN1CC=C(c2ccccc2)CC1)Nc1c(Cl)cccc1Cl | 4.21
41 | O=C(C1CC1)N1CCc2cc(Br)cc(S(=O)(=O)N3CCN(c4ccccn4)CC3)c21 | -17.5
42 | O=C(N/N=C/c1ccc(-c2cccc(C(F)(F)F)c2)o1)c1ccccc1Br | 3.21
43 | CCCC(=O)C1=C(O)C(C(=O)OC)C(C)(C)CC1=NC(C)C (stereo not shown) | 15.1
44 | O=C(c1ccc2c(c1)OCO2)C1CCCN(Cc2cc(F)ccc2-n2cccn2)C1 (stereo not shown) | -74.9

Row | SMILES | hERG current change (%, negative = inhibition) at 10uM [%]
45 | O=C(NN1C(=O)c2ccccc2C1=O)c1ccncc1 | 10.4
46 | CCOc1ccc(CCNC(=O)c2ccc(CS(=O)Cc3ccccc3Cl)o2)cc1 (stereo not shown) | -19
47 | O=C(CNc1cccc(S(=O)(=O)N2CCOCC2)c1)Nc1cccc(Br)c1 | -21.6
48 | CC1CCCC(C)N1CCCNC(=O)c1ccc2nc(N3CCOCC3)sc2c1 (stereo not shown) | -10.3
49 | Cc1ccc(-n2nc3c(=O)n(CC(=O)NC(C)CCc4ccccc4)nc(C)c3c2C)cc1 (stereo not shown) | 6.77
50 | COc1ccc(N2CCN(CCCNC(=O)C(=O)c3c(C)n(C)c4ccccc34)CC2)cc1 | -64.1
51 | O=C(NCCN1CCOCC1)/C(=C/c1ccccc1)NC(=O)c1ccccc1 | -16.4
52 | CSc1cccc(NC(=S)N(CCN(C)C)C(C)c2ccccn2)c1 (stereo not shown) | -36.2
53 | CCN(CC)CCP(=O)(c1ccccc1)c1ccccc1 | -15.2
54 | Cl.O=C(CCN1CCc2ccccc2C(c2ccccc2)C1)c1ccc2c(c1)OCCO2 (stereo not shown) | -0.525
55 | O=C1c2ccccc2C(=O)N1COc1ccc(S(=O)(=O)N2CCOCC2)cc1[N+](=O)[O-] | -22.8
56 | CC(C)Oc1ccc(C(=O)NCC(=O)N2CCN(S(=O)(=O)/C=C/c3ccccc3)CC2)cc1 | -67.6
57 | CCN(CC)CCNC(=O)c1cc2ccccc2nc1Cl | 43.4
58 | Cc1[nH]nc2c1C1(CCN(Cc3ccccc3)CC1)C(C#N)=C(N)O2 | -42
59 | Cc1oc(-c2ccccc2)nc1CS(=O)CC(=O)N1CCc2ccccc2C1 (stereo not shown) | -20.5
60 | CCOC(=O)CCNC(=O)N1CCCC(C(=O)c2cc(C)c(OC)c(C)c2)C1 (stereo not shown) | 5.81
61 | CCN(Cc1ccccc1)C(=O)CCS(=O)(=O)c1cc2c(cc1Cl)NC(=O)CO2 | -50.7
62 | CCN1CCN(c2ccc(S(=O)(=O)N3CCCCC3)cc2NC(=O)c2ccc(C)o2)CC1 | -75.7
63 | COc1ccc(C(=O)Nc2ccc(NC(=O)C(C)C)nc2)cc1 | 18.9
64 | COc1ccc(OCC(O)CN2CCCCC2)cc1.Cl (stereo not shown) | 8.1
65 | COc1ccc(CN2CCN(CCCc3ccccc3)C(CCO)C2)c(O)c1 (stereo not shown) | -83.1
66 | Oc1ccccc1/C=N/N1CCCCC1 | 6.81

Row | SMILES | hERG current change (%, negative = inhibition) at 10uM [%]
67 | COc1ccc(N2CCN(C(=O)C3CCCN(S(=O)(=O)c4c(C)noc4C)C3)CC2)cc1 (stereo not shown) | -59.9
68 | Cc1nn(C)cc1C(C)Nc1nc2nonc2nc1N1CCCCC1 (stereo not shown) | 0.196
69 | CCC1=NN2C(=N)/C(=C/c3ccc(OS(=O)(=O)c4ccccc4)cc3)C(=O)N=C2S1 | -3.25
70 | CC1CN(c2nc(Nc3ccccc3)nc(N)c2[N+](=O)[O-])CC(C)O1 (stereo not shown) | -22.2
71 | CNC(=O)NC(=O)C(C)OC(=O)c1cc2c(s1)CCCCC2 (stereo not shown) | -7.89
72 | Cc1cc(C)n2nc3nc(N4CCCC4)nc(-c4ccccc4)c3c2n1 | 7.37
73 | Cn1c(=O)oc2cc(S(=O)(=O)NCCC(=O)N3CCN(c4ccccc4F)CC3)ccc21 | -17
74 | O=C(NC1CCCCCC1)c1c(O)c2ccccc2[nH]c1=O | 8.34
75 | O=C(CCc1nnc(CCCCc2ccccc2)o1)N1CCN(CCO)CC1 | -0.0459
76 | COC(=O)c1ccccc1NC(=O)N1CCCC1 | -11.9
77 | CC1CN(CCOCCSc2ccc(Cl)cc2)CC(C)O1.O=C(O)C(=O)O (stereo not shown) | -23.3
78 | CC(C)CN1CCC(=O)N(CCSc2ccccc2)CC1 | -15.4
79 | C=CCn1c(=O)/c(=C/c2ccc(F)cc2)s/c1=C(\C#N)c1nnc2n1CCCCC2 | -59.9
80 | O=C(CSc1nnc(COc2ccc3c(c2)CCCC3)o1)Nc1ccc(F)cc1 | 10.2
81 | CCN(CC)CC(O)Cn1c(C)c(-c2ccccc2)c2cc([N+](=O)[O-])ccc21.Cl (stereo not shown) | -65.3
82 | O=C(C1CCCN1S(=O)(=O)c1cccc2cccnc12)N1CCc2ccccc2C1 (stereo not shown) | -57.5
83 | CC(=O)Nc1ccc(OCCC[n+]2cccc(C(=O)[O-])c2)cc1 | 12.5
84 | O=C(NC1CCCc2ccccc21)c1ccc([N+](=O)[O-])cc1 (stereo not shown) | -53.4
85 | O=C(/C(C=Nc1cccc(C(F)(F)F)c1)=C(/O)c1ccco1)C(F)(F)F | -29.8
